Structures are written as SMILES. About 6,100 (1.1%) of roughly 580,000 compounds were called active. Where a call stands in place of a potency, no number is given. Another 15% or so got no clear call; they are omitted. The call rests on the fitted dose curve; in most records, active means well fitted inhibition curve with a large enough effect; inconclusive means small, poorly fitted or top-dose-only effect, or another doubt; inactive means no such curve, though single readings can be large or run the other way. Many of the other results were omitted from the sample, so actives are more common in it than they were.
Potency means the concentration at half of the fitted maximal effect.

Polyunsaturated fatty acid lipoxygenase ALOX12 (Homo sapiens), sequence (P18054 whole entry, looked up): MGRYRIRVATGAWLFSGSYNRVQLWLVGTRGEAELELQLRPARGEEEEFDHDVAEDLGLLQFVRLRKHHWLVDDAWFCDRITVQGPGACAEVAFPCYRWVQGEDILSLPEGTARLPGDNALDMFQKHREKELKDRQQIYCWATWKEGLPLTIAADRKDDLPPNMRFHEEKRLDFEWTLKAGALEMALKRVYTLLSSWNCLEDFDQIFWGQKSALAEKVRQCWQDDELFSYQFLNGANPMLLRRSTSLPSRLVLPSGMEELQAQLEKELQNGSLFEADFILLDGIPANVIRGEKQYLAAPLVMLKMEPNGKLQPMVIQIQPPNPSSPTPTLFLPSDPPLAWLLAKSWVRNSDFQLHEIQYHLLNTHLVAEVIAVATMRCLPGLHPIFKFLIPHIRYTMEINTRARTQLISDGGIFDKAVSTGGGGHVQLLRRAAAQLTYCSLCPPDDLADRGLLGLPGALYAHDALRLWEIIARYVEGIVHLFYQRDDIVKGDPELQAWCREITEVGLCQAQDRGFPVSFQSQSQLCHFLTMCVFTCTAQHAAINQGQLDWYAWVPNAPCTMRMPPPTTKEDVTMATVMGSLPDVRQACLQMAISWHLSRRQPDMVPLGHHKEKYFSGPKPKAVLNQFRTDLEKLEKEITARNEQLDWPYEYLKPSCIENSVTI

For the assay, the target named is Polyunsaturated fatty acid lipoxygenase ALOX12 (Homo sapiens) (UniProt P18054). Description: Primary qHTS assay for inhibitors of human arachidonate 12S-lipoxygenase (ALOX12): Round 2. The conditions noted are these: purified 12hLO, xylenol orange hydroperoxide absorbance; series mostly up to 108 µM. The procedure, abridged:
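Purified human 12hLO (150 nM final) in 25 mM Hepes, 0.01% Triton X-100, pH 7.0 was preincubated 15 min at room temperature with compound. Then 40 uM arachidonic acid was added, 30 min. Hydroperoxide was read by Fe-XO absorbance ratio 573/405 nm.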
(In qHTS, concentration-response curves come from the screen itself.)
Take `O=C(Cn1nc2c(cc1=O)CCCCC2)Nc1nc(-c2ccncc2)cs1`: the Potency result was “inactive”. For `COc1ccc(OCCSC(C)C(N)=O)cc1` (stereo not drawn) the value was “inactive”. For `CCCCOc1cc(O)c2c(=O)cc(-c3ccccc3)oc2c1` the value was “inactive”. For `CCOc1ccc(CNS(=O)(=O)c2ccc(-c3ccc(=O)[nH]n3)o2)cc1` the value was “inactive”. As for `C=CCOc1cccc(C2C(C(=O)c3ccc(C)o3)=C(O)C(=O)N2CCN2CCOCC2)c1` (stereo not drawn), the Potency result was “inactive”. The value for `CC(OC(=O)c1cc2cc(F)ccc2s1)C(=O)N1CCNC1=O` (stereo not drawn) was “inactive”; that for `CN(C)C(=O)C(NCCc1c[nH]c2ccccc12)c1ccccc1` (stereo not drawn) was “inactive”. With `COc1ccc(-c2ccc3nnc(CNC(=O)C(C)Oc4ccc(Cl)cc4)n3n2)cc1` (stereo not drawn), the Potency entry is “inactive”.

As to `COc1cc(C=CC(=O)O)ccc1O`, the Potency result was “inactive”. For `Cc1onc(-c2ccc(F)cc2F)c1C(=O)Nc1cccc(C(F)(F)F)c1` the value was “inactive”; for `CC1CCCCN1C(=O)Cn1c(=O)oc2cc(S(=O)(=O)N3CCCCC3)ccc21` (stereo not drawn), “inactive”; for `CCCCc1c/c(=N\O)oc2cc3occ(C)c3cc12`, 17.8 µM (active). For `Cc1ccc(-c2csc(N(Cc3ccco3)C(=O)c3cccs3)n2)cc1` the value was “inactive”; for `Cc1ccc(S(=O)(=O)NCC(C)NS(C)(=O)=O)cc1` (stereo not drawn), “inactive”. Take `c1cc(CN2CCc3c(sc4ncnc(N5CCOCC5)c34)C2)ccn1`: the Potency result is “inactive”. The value for `Cc1ccc(C(=O)N2CCC3(CC2)NC(=O)N(Cc2ccc(F)cc2)C3=O)cc1` was “inactive”. The value for `CN1Cc2ncnc(NCc3cccs3)c2CN(c2ccccc2)C1=O` was “inactive”; that for `CCOC(=O)c1sc(=S)n2c1[nH]c(=O)c1ccc(C(=O)OC)cc12` was 15.8 µM (active); that for `O=C(Cn1nc(C(=O)O)c2ccccc2c1=O)Nc1cc(F)ccc1F` was “inactive”.

As for `CCn1cc(CN2CCCC23CCN(c2ccc(C(F)(F)F)cn2)CC3)cc1C#N`, the Potency entry was “inactive”. With `CCN(c1ccc(NC(=O)c2cnc3ccccc3n2)cc1)C(C)C`, the Potency entry was “inactive”. With `COc1ccc(-c2cc(N3CCN(C(=O)Cc4cccc(OC)c4)CC3)n[nH]2)cc1`, the Potency entry was “inactive”. With `CC(Sc1ccc2c(c1)OCCCO2)C(=O)O` (stereo not drawn), the Potency result is “inactive”. The value for `CCOC(=O)N1CCN(C(=O)c2ccc3c(=O)n(CCc4ccc(OC)c(OC)c4)c(=O)[nH]c3c2)CC1` was “inactive”. Regarding `COc1ccc(C(=O)NC(=S)NNC(=O)c2c(-c3ccccc3)noc2C)cc1`, the Potency was 35.5 µM (active). For `Cc1cnc(-c2ccncc2)n1CCN`, the Potency was 3.55 µM (active). Consider `CC(C)OCC(O)Cn1c(NCc2ccccc2)nc2c1c(=O)[nH]c(=O)n2C` (stereo not drawn), for which the Potency entry was “inactive”. For `Cc1ccc(N/N=C/C=C/c2ccccc2)cc1Cl` the value was 2.82 µM (active).

These data come from PubChem BioAssay AID1671190 (National Center for Advancing Translational Sciences (NCATS), 2021).
